According to ChEMBL document CHEMBL3433997, “St. Jude Leishmania screening dataset” (2016):

Experiments:
Format in all cases: functional
[1] = molecular target: Solute carrier family 2, facilitated glucose transporter member 1 (Homo sapiens) (UniProt P11166); assay: ST_JUDE_LEISH: Cytotoxicity at 2uM final concentration against transgenic Leishmania Mexicana promastigotes LmGLUT1 that are glucose transport deficient and complemented with the human glucose transporter GLUT1. Activity is measured by DNA content using SYBR green in vitro
[2] = molecular target: Hexose transporter 1 (Plasmodium falciparum) (UniProt O97467); assay: ST_JUDE_LEISH: Cytotoxicity at 2uM final concentration against transgenic Leishmania Mexicana promastigotes LmPfHT that are glucose transport deficient and complemented with the Plasmodium falciparum hexose transporter. Activity is measured by DNA content using SYBR green in vitro
[3] = molecular target: Glucose transporter (Leishmania mexicana) (UniProt O61059); assay: ST_JUDE_LEISH: Cytotoxicity at 2uM final concentration against transgenic Leishmania Mexicana promastigotes LmGT2 that are glucose transport deficient and complemented with the L. Mexicana glucose transporter 2. Activity is measured by DNA content using SYBR green in vitro

Chain of Solute carrier family 2, facilitated glucose transporter member 1 (Homo sapiens) (P11166 whole entry): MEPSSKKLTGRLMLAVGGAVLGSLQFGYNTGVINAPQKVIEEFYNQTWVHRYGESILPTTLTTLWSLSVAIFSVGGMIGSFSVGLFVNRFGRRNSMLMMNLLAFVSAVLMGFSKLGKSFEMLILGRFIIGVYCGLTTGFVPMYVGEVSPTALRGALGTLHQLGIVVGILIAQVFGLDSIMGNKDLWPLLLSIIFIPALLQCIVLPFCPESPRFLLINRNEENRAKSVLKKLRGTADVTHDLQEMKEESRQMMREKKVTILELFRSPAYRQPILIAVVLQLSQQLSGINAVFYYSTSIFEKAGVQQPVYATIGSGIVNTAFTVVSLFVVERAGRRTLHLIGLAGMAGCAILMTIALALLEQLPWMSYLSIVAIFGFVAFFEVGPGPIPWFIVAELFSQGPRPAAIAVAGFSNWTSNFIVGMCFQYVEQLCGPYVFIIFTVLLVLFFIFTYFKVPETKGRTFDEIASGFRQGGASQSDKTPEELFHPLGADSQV

CCNC(=O)Nc1ccc(N(C)c2ccnc(Nc3ccc(CS(C)(=O)=O)cc3)n2)cc1
inhibition [1]: 13.5% | inhibition [2]: 12.2% | inhibition [3]: 9.58%

COc1cc(F)c2nccc([C@@H](O)CN3CCC(NCc4ccc5c(n4)NC(=O)CS5)C(F)C3)c2c1 (stereo partly specified)
inhibition [1]: 3.18% | inhibition [2]: 3.06% | inhibition [3]: 3.18%

O=C(/C=C/c1ccc(Cl)c(Cl)c1)NC1CCN(Cc2ccc(O)cc2)CC1
inhibition [1]: 1.47% | inhibition [2]: 0.53% | inhibition [3]: -3.54%

CCOc1ccccc1N1CCN(CCCNC(=O)/C(=C/C=C/c2cc3cc(Cl)c(Cl)cc3[nH]2)OC)CC1
inhibition [1]: 1.44% | inhibition [2]: -0.07% | inhibition [3]: 1.24%

O=C(Nc1ccc(C(=O)N(Cc2ccc3c(c2)OCO3)C2CCCC2)cc1)c1cccs1
inhibition [1]: 1.03% | inhibition [2]: 0.69% | inhibition [3]: -2.85%

CCCOc1ccc(C=C(CC(=O)O)c2nc3ccccc3s2)cc1OCC
inhibition [1]: 2.27% | inhibition [2]: 2.53% | inhibition [3]: -7.54%

OC(CNc1ccnc(Nc2ccc(Cl)cc2)n1)c1cccc(C(F)(F)F)c1 (stereo unspecified)
inhibition [1]: 1.93% | inhibition [2]: 2.79% | inhibition [3]: 0.49%

COc1cc2nc(NCCCN3CCCCC3)nc(NCc3ccccc3)c2cc1OC
inhibition [1]: 2.96% | inhibition [2]: 4.73% | inhibition [3]: -0.35%

O=C(CC1SC(N2N=C(c3cccs3)CC2c2ccccc2)=NC1=O)Nc1ccc(Cl)cc1 (stereo unspecified)
inhibition [1]: 1.98% | inhibition [2]: 2.91% | inhibition [3]: -0.33%

O=C(Nc1cccc(CN2CCCN(Cc3ccc(O)cc3)CC2)c1)c1cc2ccccc2s1
inhibition [1]: -1.48% | inhibition [2]: 1.71% | inhibition [3]: -2.92%

Cc1cc2ncn(-c3nccc(NCc4ccc(F)cc4)n3)c2cc1C
inhibition [1]: -0.72% | inhibition [2]: -1.37% | inhibition [3]: -0.57%

CC1(C)NC(N)=NC(=N)N1OCCc1ccc(N)cc1
inhibition [1]: 5.6% | inhibition [2]: 6.43% | inhibition [3]: 5.49%

O=C(Nc1cccc(C2=NCCCN2)c1)Nc1cccc(C2=NCCCN2)c1
inhibition [1]: 2.31% | inhibition [2]: 1.94% | inhibition [3]: 0.46%

O=C(Nc1ccc(OC2CCN(Cc3ccc(F)cc3)CC2)c(Cl)c1)c1ccccc1
inhibition [1]: -3.58% | inhibition [2]: 0.82% | inhibition [3]: 6.06%

CCOc1c(Cl)cc(Cl)cc1CNCCCNc1nc2ccccc2[nH]1
inhibition [1]: 1.3% | inhibition [2]: 6.95% | inhibition [3]: 4.33%

CCCCOc1c(CCC)cc(Cc2cnc(N)nc2N)cc1CCC
inhibition [1]: 7.57% | inhibition [2]: 3.82% | inhibition [3]: -0.35%

CCCCCCC1(C)N=C(N)N=C(N)C1c1ccc(Cl)c(Cl)c1 (stereo unspecified)
inhibition [1]: 1.71% | inhibition [2]: 1.39% | inhibition [3]: 0.06%

Cc1c(Cl)ccc2c(C(=O)Nc3ccncc3)cc(-c3cccnc3)nc12
inhibition [1]: -4.52% | inhibition [2]: -2.06% | inhibition [3]: -2.1%

COc1cccc(C2CCN(CCN3CCC(NC(=O)c4ccc(-c5ccc(C#N)cc5)cc4)CC3)CC2)c1
inhibition [1]: -1.18% | inhibition [2]: 0.31% | inhibition [3]: 0.19%

CC(C)C[C@H](NC(=O)c1cc2ccccc2s1)C(=O)N[C@H]1CCN(Cc2ccc(I)c(OC3CCN(C)C3)c2)C1 (stereo partly specified)
inhibition [1]: -1.02% | inhibition [2]: 1.35% | inhibition [3]: -2.35%

COc1ccc2ccc(F)c(CC(=O)N3CCOC(CNCc4cccc(-c5ccc(F)cc5)n4)C3)c2n1 (stereo unspecified)
inhibition [1]: -1.79% | inhibition [2]: 0.05% | inhibition [3]: -0.12%

Cn1ccnc1CNC(=O)c1ccc(-c2ccc(-c3nc4cc(C(F)(F)F)ccc4[nH]3)s2)cc1
inhibition [1]: 4.17% | inhibition [2]: 3.3% | inhibition [3]: 2.03%

N=C(N)c1nc2ccccc2s1
inhibition [1]: 1.87% | inhibition [2]: 1.89% | inhibition [3]: 2.04%

COc1ccc(-c2cccc(NC(=O)c3cccc(C#N)c3)c2)cc1CN1CCNCC1
inhibition [1]: 11% | inhibition [2]: 11.2% | inhibition [3]: 10.6%

Cc1cc(CN2CC[C@H](NC(=O)c3ccc(Cl)c(Cl)c3)C2)ccc1OCCN1CCCC1
inhibition [1]: -1.05% | inhibition [2]: 1.81% | inhibition [3]: -2.1%

CCN(CC)CCNc1nc(C=Cc2ccc(Cl)cc2)nc2cc3ccccc3cc12
inhibition [1]: -0.78% | inhibition [2]: -0.58% | inhibition [3]: -1.66%

CC(C)(C)C1CC(=O)CC2C(=O)N(c3ccc(Br)cc3)C(=O)C21 (stereo unspecified)
inhibition [1]: 2.94% | inhibition [2]: 0.44% | inhibition [3]: -1.64%

O=C(N[C@@H](Cc1ccccc1)C(=O)NCCN1CCCC1)c1ccc(O)c(-c2ccc(Cl)c(Cl)c2)c1
inhibition [1]: 7.15% | inhibition [2]: 3.32% | inhibition [3]: 6.16%

COc1cc2[nH]c(-c3ccc(O)cc3)c(C)c(=O)c2c(OC)c1OC
inhibition [1]: 2.67% | inhibition [2]: 0.09% | inhibition [3]: -2.9%

Cc1c(Cn2nc(Cl)c(N3CCNCC3)cc2=O)cccc1NC(=O)Nc1ccc(-c2ccccc2)cc1
inhibition [1]: -2.62% | inhibition [2]: -2.29% | inhibition [3]: -0.03%

O=C(N[C@@H](CC1CCCCC1)C(=O)NCc1cccc(C(F)(F)F)c1)c1ccc(O)c(-c2ccc(Cl)c(Cl)c2)c1
inhibition [1]: 1.91% | inhibition [2]: 1.58% | inhibition [3]: 1.16%

Cc1ccc(NC(=O)c2ccc(C(=O)NC3CCN(CC4CCCCC4)CC3)cc2)cc1
inhibition [1]: 2.26% | inhibition [2]: 3.07% | inhibition [3]: 1.65%

CCOc1ccc2c(=NN=Cc3ccccc3F)cc(C)[nH]c2c1
inhibition [1]: 1.77% | inhibition [2]: 1.33% | inhibition [3]: -0.43%

Nc1cccc(C=CC(=O)N=c2cc[nH]c3ccccc23)c1
inhibition [1]: -0.24% | inhibition [2]: 0.74% | inhibition [3]: -2.1%

N#Cc1ccc2c(c1)CCN(CCC1CCC(NC(=O)/C=C/c3ccc4[nH]ccc4c3)CC1)CC2 (stereo unspecified)
inhibition [1]: 1.65% | inhibition [2]: 0.57% | inhibition [3]: 0.13%

COc1ccc(CNCc2cccc(-c3ccc(-c4nc5cc(C(F)(F)F)ccc5[nH]4)cc3)c2)cc1
inhibition [1]: 7.79% | inhibition [2]: 6.65% | inhibition [3]: 6%

COc1ccc2nccc([C@@H](O)CN3CCC(NCCOc4ccc(F)cc4[N+](=O)[O-])CC3)c2c1
inhibition [1]: -1.59% | inhibition [2]: -1% | inhibition [3]: 1.61%

Cc1c(Cl)cccc1S(=O)(=O)Nc1cccc(CCN2CCC(N3CCCCC3)CC2)c1
inhibition [1]: 2.7% | inhibition [2]: 4.32% | inhibition [3]: 2.25%

Cc1nc(C)c(CC(=O)Nc2cccc(-c3cccc(-c4nc5cccc(C)c5[nH]4)c3)c2)s1
inhibition [1]: -1.73% | inhibition [2]: -0.36% | inhibition [3]: -0.58%

Nc1ncc(-c2ccc(F)cc2)c2ccc(-c3cccc(F)c3)cc12
inhibition [1]: 5.19% | inhibition [2]: 5.19% | inhibition [3]: 2.72%

CN1CCN(S(=O)(=O)c2cccc(Nc3nccc(N(C)c4ccc5c(c4)nc(NC(=O)c4cccs4)n5C)n3)c2)CC1
inhibition [1]: -0.55% | inhibition [2]: 0.27% | inhibition [3]: 1.49%

CCc1cccc2sc(N3CCN(C(=O)c4ccc([N+](=O)[O-])o4)CC3)nc12
inhibition [1]: 71.2% | inhibition [2]: 69.1% | inhibition [3]: 36.8%

Cc1cc(NCCC(=O)Nc2ccccc2)nc(NCCc2cccs2)n1
inhibition [1]: 4.03% | inhibition [2]: 2.26% | inhibition [3]: -0.18%

O=S(=O)(c1ccc(OCc2ccc(Cl)cc2)cc1)c1cc2c(cc1O)CCN(C1CCC1)CC2
inhibition [1]: 2.05% | inhibition [2]: 1.15% | inhibition [3]: 1.15%

COc1ccc(C2CCN(C#N)C2)cc1OC1CCCC1 (stereo unspecified)
inhibition [1]: 17% | inhibition [2]: 17.2% | inhibition [3]: 11.1%

O=C(NC(c1ccccc1)c1ccc2cccnc2c1O)c1ccccc1 (stereo unspecified)
inhibition [1]: 4.04% | inhibition [2]: 6.18% | inhibition [3]: 4.35%

NC(Cc1cccc(I)c1)C(=O)NCC1CCCO1 (stereo unspecified)
inhibition [1]: 1.94% | inhibition [2]: 0.37% | inhibition [3]: 0.96%
